VACV mCherry inh: inhibitors of vaccinia virus infection (mCherry reporter signal) | Vaccinia virus mCherry reporter infection, fluorescence | Potency, µM (titrated, usually from 36.5 µM), without a hit: top-dose activity change, negative = inhibition, hits mostly inhibitors | 310,000 compounds, 0.63% hits; calls by dose curve; tested in A549 cells; note: potency is the fitted concentration of half-maximal effect; nearly all actives have a fitted effect of over 35% in size
MARV entry inh: blocks Marburg virus binding to or entry into cells | Marburg virus pseudotyped entry inhibition, cell reporter | Potency, µM (series often up to 37.8 µM), for inactives: top-dose activity change, negative = inhibition, usual class: inhibitors | 300,000 compounds, 1.8% hits | AID 540276; calls by dose curve; tested in HEK293 cells; note: potency is the fitted concentration of half-maximal effect
HCMV antiviral: blocks human cytomegalovirus replication | HFF cells, HCMV-luciferase reporter, 72 h; active compounds read low | activity change, negative = inhibition, % at 57.5 µM | 410,000 compounds, 4.5% hits; in the data active = activity change below about -60%; inconclusive = no clear call, values can overlap the other calls; inactive = above about -39%
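Screen run at 2 compound doses on HFFs infected with reporter HCMV, MOI 1 PFU/cell. Luciferase activity from cell lysates at 72 h post infection gave inhibition relative to buffer-only and Salinomycin wells.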
Vaccinia Venus: vaccinia inhibition (Venus reporter). Vaccinia virus Venus reporter expression, fluorescence. Potency, µM (doses to about 36.5 µM), for the others: at the top dose activity change, negative = inhibition, most hits filed as inhibitors. 330,000 compounds, 0.46% hits; calls by dose curve; tested in A549 cells; note: potency is the fitted concentration of half-maximal effect; nearly all actives have a fitted effect of over 30% in size
LASV entry inh: blocks Lassa virus binding to or entry into cells; Potency, µM (highest dose often 37.9 µM), for the others: top-dose activity change, negative = inhibition, hits mostly inhibitors; 300,000 compounds, 1.2% hits; Lassa virus pseudotype entry inhibition, cell reporter; calls by dose curve; tested in HEK293 cells; note: potency is the fitted concentration of half-maximal effect; nearly all actives have a fitted effect of over 50% in size
FMDV antiviral: blocks foot and mouth disease virus; Potency, µM (highest dose often 57.9 µM), for the others: at the top dose activity change, negative = inhibition, actives largely listed as inhibitors; 410,000 compounds, 1.2% hits; FMDV antiviral cell-based qHTS; calls by dose curve; tested in HEK293T cells; note: read-out not given here; potency is the fitted concentration of half-maximal effect; nearly all actives have a fitted effect of over 45% in size
Active calls of the source: *; i = inactive; ? = inconclusive; . = no result shown; [ ] = dose if it differs, or a comment. Shown are actives, neighbours in structure and some others; about 6.5% of the full set was active somewhere. % is set by controls: 0 for no effect and ±100 for the full control effect.

SMILES | VACV mCherry inh | MARV entry inh | HCMV antiviral | Vaccinia Venus | LASV entry inh | FMDV antiviral
Cc1cc(N)n2nc(-c3ccccc3)cc2n1 | ? | 8.9µM* | 175 | -11% | ? | -28%
CCN1CCN(c2ncc3c(n2)CCN(Cc2ccc(OC)c(OC)c2)C3)CC1 | -4% | . | -4 | 0% | -13%[46.1 µM] | -24%
COc1ccc(-c2oc3ncnc(NCCCN(C)C)c3c2-c2ccc(OC)cc2)cc1 | . | . | -84* | . | . | ?
CCOC(=O)c1ccc(NC(=O)CN2C(=O)CC(c3ccc(C)c(C)c3)=Nc3ccccc32)cc1 | -18% | . | 18 | -17% | -23%[46.1 µM] | 27%
Cc1ccc(S(=O)(=O)Nc2cccc3cccnc23)c([N+](=O)[O-])c1 | ? | ? | -98* | ? | 10µM* | ?
CCC(C)c1ccc(C(C)NC(=S)NC2CCCCC2)cc1 (stereo unspecified) | -19% | ? | -73* | ? | ? | ?
CCOC(=O)c1cccc(NS(=O)(=O)c2ccc(-c3cnc(C4CC4)o3)cc2)c1 | -27% | . | 13 | -16% | -24%[46.1 µM] | -1%
Cc1cc(/C=c2\sc3nc4ccccc4n3c2=O)c(C)n1-c1ccc(C(=O)O)cc1 | -5% | 8%[46.1 µM] | -37 | 6% | 15% | -5%
CCOC(=O)c1ccc(NC(=O)Cc2ccc(-n3c(CC)nc4cccnc43)cc2)cc1 | -16% | . | 0 | -6% | 2%[46.1 µM] | -16%
COc1ccc(CC(=O)Nc2cccc(S(=O)(=O)N3CCCCCC3)c2)cc1OC | ? | ? | -83* | -28% | 4.5µM* | ?
CCc1cccc(NC(=O)CSC2=Nc3ccccc3N=C(c3ccc(F)cc3)C2)c1 | -11% | . | -35 | -14% | 0%[46.1 µM] | -23%
COc1cc(OC)cc(-n2c(=O)c3ccccc3n(Cc3ccccc3C#N)c2=O)c1 | -17% | ? | 1 | -9% | -4%[46.1 µM] | -4%
CCCCCCN(C(=O)CCCCCN1C(=O)NC(c2ccccc2)C(C(=O)OCc2ccccc2)=C1C)C(C(=O)NCCCC)c1ccc(OCC(=O)OC)c(C(=O)OC)c1 (stereo unspecified) | . | . | -98* | . | . | .
O=C(NCc1ccccn1)C1CCN(S(=O)(=O)c2cc(Cl)ccc2Cl)CC1 | -18% | 16% | -62* | -7% | -21% | -11%
COC(=O)c1c(C(=O)OC)c(-c2ccc(C)cc2)n2c1CCC2 | . | -7% | -33 | . | -23% | -6%
CC1CCN(C(=O)c2[nH]cnc2C(=O)N(C)Cc2ccccc2)CC1 | -11% | . | -62* | -4% | . | 1%
NC1=NC[C@H](c2ccccc2)N1CCc1cc(C(F)(F)F)cc(C(F)(F)F)c1 | 10µM* | . | -71* | 10µM* | . | ?
CN(C)c1ccc(/C=C/c2cc(N(C)C)nc3ccccc23)cc1 | -20% | . | . | -13% | . | .
CC(=O)c1ccccc1NC(C(=O)Nc1ccc2c(c1)OCCO2)c1cccs1 (stereo unspecified) | . | . | -64* | . | . | .
COC(=O)c1ccc(NC(=O)C(=O)NCCc2csc(-c3ccc(F)cc3)n2)cc1 | -14% | . | 14 | -9% | 27%[46.1 µM] | 2%
C/C(=N\Nc1ccc([N+](=O)[O-])cc1)c1ccc(-n2nncc2C)cc1 | ? | ? | -66* | ? | ? | -10%
CCN(CC)Cc1c(O)ccc2occ(C(=O)c3ccc(OC)cc3)c12 | . | ? | -11 | -26% | ? | -16%
CN(C)/C=C1\C=Cc2ccccc21 | 15% | . | . | -3% | . | .
COCCNc1nc(CSc2ccccc2)nc2sc(C)c(C)c12 | i | -4% | -70* | -23% | ? | 0%
CCc1ccc(-c2nc(-c3ccncc3)no2)cc1 | . | 13µM* | 12 | ? | ? | -73%
COc1ccc(-c2sc3ccc(N4CCOCC4)cc3c2C#CCO)cc1 | -16% | . | -87* | ? | . | 16µM*
CCc1cc(=O)oc2cc3occ(-c4ccc(OC)c(F)c4)c3cc12 | ? | ? | -68* | -21% | 5µM* | ?
COc1ccc(-c2nc3c(-c4ccccc4)cnn3cc2C)cc1F | 0% | ? | -40 | 8% | -23% | 0%

Screening data as filed in PubChem BioAssay.
